Hits are enriched below; roughly 10% of the tested compounds scored in any of these assays.
HPGD block – HPGD (human) dehydrogenase inhibition; 4.3% of 150,000 active; P15428; Potency, µM, inactives show top-dose activity change, negative = inhibition, most hits filed as inhibitors; purified HPGD, NADH fluorescence kinetic, PGE2 substrate; also: potency is read from the fitted curve at half-maximal effect
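NADH formation kinetics: reaction with 30 uM PGE2 and 1 mM NAD+ (final), 20 nM enzyme, Tris-HCl pH 8 with Tween 20, after 15 min compound preincubation at room temperature. Fluorescence change, last versus first of five reads.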
Luc counter – counter-screen: inhibitors of Kinase-Glo firefly luciferase; AID 1379; Q27757; Potency, µM (highest dose often 38.3 µM), for the others: at the top dose activity change, negative = inhibition, actives largely listed as inhibitors; Kinase-Glo luciferase, ATP luminescence, 8 min; 0.28% of 200,000 active; active = well fitted inhibition curve with a large enough effect; inconclusive = small, poorly fitted or top-dose-only effect; also: potency is read from the fitted curve at half-maximal effect; nearly all actives have a fitted effect of over 60% in size
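Compound is pinned into ATP-containing buffer (10 uM ATP, imidazole pH 7.2, 7 mM MgCl2). Kinase-Glo luciferase reagent is then added. Light output is recorded following an 8-min room-temperature incubation.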
LMNA splice mod – modulators of lamin A splicing; 0.01% of 200,000 active; HeLa LMNA splicing GFP/RFP minigene ratio, 48 h; Potency, µM (doses to about 46.1 µM), for the others: at the highest dose ratio change, negative = inhibition, usual class: inhibitors; active = well fitted inhibition curve with a large enough effect in the signal ratio, with a control signal flat, not every such curve was filed as active; inconclusive = small, poorly fitted or top-dose-only effect, or effect the other way, or a change in a side signal; the % refers to the signal ratio; also: potency is read from the fitted curve at half-maximal effect
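S3 HeLa stable clones carrying a lamin A-EGFP splicing minigene plus DsRed2 were seeded at 600 cells/well in Opti-MEM with 2% FBS, pin-dosed and incubated 48 h at 37°C. Acumen cytometry (488 nm) gave the GFP/RFP total-intensity ratio.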
PNC assembly inh – perinucleolar compartment assembly inhibition | PC3M PTB-GFP, PNC prevalence imaging, 16 h; active compounds read low | activity change (PNC), negative = inhibition, % at 10 µM | 3.1% of 140,000 active;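 active = readout at or below -70, meaning at least 70% loss of cells showing the perinucleolar compartment, a nuclear body marking cancer cells; inconclusive = readout between -30 and a set limit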;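 also: plate controls were DMSO wells for no effect and camptothecin positive control wells for full effect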
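PC3M cells stably expressing PTB-GFP, 750–1000 cells/well, treated 16 h at 37 °C with compound (23 nl of library stock), in duplicate. After paraformaldehyde fixation and Hoechst stain, imaged at 20x; PNC prevalence scored by image analysis.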
ALDH1A1 inh – blocks purified human ALDH1A1 activity | Purified ALDH1A1, NADH fluorescence, propionaldehyde substrate | Potency, µM (series often up to 75.3 µM), inactives show at the highest dose activity, negative = inhibition, usual class: inhibitors | 7.3% of 220,000 active | AID 1030;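 also: potency is read from the fitted curve at half-maximal effect; plate controls were no enzyme wells and a reference inhibitor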
Target sequence (P00352 whole entry, looked up): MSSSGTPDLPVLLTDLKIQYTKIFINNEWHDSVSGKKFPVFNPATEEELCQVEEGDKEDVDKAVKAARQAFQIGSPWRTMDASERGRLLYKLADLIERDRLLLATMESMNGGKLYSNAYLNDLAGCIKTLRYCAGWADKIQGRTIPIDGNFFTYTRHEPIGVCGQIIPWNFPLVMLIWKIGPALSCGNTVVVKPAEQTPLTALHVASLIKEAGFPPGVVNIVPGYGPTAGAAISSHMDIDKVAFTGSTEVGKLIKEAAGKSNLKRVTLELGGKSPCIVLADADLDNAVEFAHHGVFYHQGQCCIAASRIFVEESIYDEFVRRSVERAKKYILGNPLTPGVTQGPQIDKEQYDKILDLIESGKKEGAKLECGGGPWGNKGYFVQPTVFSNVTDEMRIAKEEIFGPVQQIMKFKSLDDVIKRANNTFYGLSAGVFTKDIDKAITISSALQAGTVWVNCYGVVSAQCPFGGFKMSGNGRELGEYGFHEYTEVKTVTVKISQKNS
An asterisk follows results filed as active; [ ] = dose if it differs, or a comment. Unless noted, calls follow the shape of the dose curve; as a rule, active = well fitted inhibition curve with a large enough effect (not every such curve was filed as active); inconclusive = small, poorly fitted or top-dose-only effect, or another doubt; inactive = no such curve, though single readings can be large or run the other way. Unless noted, % is scaled to controls: 0 for no effect and ±100 for the full control effect.

`CCOC(=O)N/N=C1/C[C@@H](O)[C@@H](O)[C@@H]2[C@@H]3C(=O)N([C@@H](C)c4ccccc4)C(=O)[C@H]3CC[C@@H]12` gave ALDH1A1 inh 12.1%[13.5 µM].
CC1C/C(=N\NC(=O)c2cccnc2)CC(C)(C)C1 (stereo not drawn) was read as Luc counter 1.7% and ALDH1A1 inh inconclusive.
O=c1cc(O)c2c(=O)n(-c3ccccc3)c3c(c2o1)CCCCCC3 was read as HPGD block -27.9%, Luc counter -1.9%, LMNA splice mod -18.3%, PNC assembly inh -87.9* and ALDH1A1 inh -7.4%.
CC1CCC(N2CC(=O)N(C3CCCCC3)C(c3ccc(F)cc3)C2=O)CC1 (stereo not drawn) was read as LMNA splice mod -13.6%[46 µM].
Cc1ccc(/C=N/NC(=O)CSc2nnc(-c3ccccc3)n2-c2ccc(Cl)cc2)o1 was read as HPGD block -1.3%, Luc counter 3.0%, LMNA splice mod 19.4%, PNC assembly inh inconclusive and ALDH1A1 inh inconclusive.
For S=c1[nH]nc(COc2ccccc2)n1/N=C/c1cccs1 the results were HPGD block 14.1µM*, Luc counter 5.5%, LMNA splice mod -12.0%, PNC assembly inh inconclusive and ALDH1A1 inh -1.2%.
Screening COc1ccc(-c2nnc(SCc3ccccc3)n2N)cc1 returned HPGD block -16.3%, Luc counter -3.4%, LMNA splice mod 4.8%, PNC assembly inh -107.9* and ALDH1A1 inh 12.7%.
Screening CC(=O)Nc1c(C(=O)N2CCOCC2)sc2nc3c(cc12)COC(C)(C)C3 returned HPGD block -21.0%, Luc counter -1.5%, LMNA splice mod -7.2%, PNC assembly inh -28.9 and ALDH1A1 inh inconclusive.
CCCC(=O)OCCNc1cc(Sc2nc3ccccc3[nH]2)c2nonc2c1[N+](=O)[O-] was read as HPGD block 7.94µM*, Luc counter -1.4%, LMNA splice mod inconclusive, PNC assembly inh 19.0 and ALDH1A1 inh 7.08µM*.
`CCn1nc(C)c(CNC(=O)CC2C(=O)NCCN2CC(C)(C)C)c1C` (stereo not drawn) gave Luc counter -0.8% and ALDH1A1 inh 6.0%.
Screening Nc1nnn(Cc2ccccc2)n1 returned HPGD block -11.1%, Luc counter -1.2%, LMNA splice mod -9.0%, PNC assembly inh -100.0* and ALDH1A1 inh 2.3%.
Screening O=C(c1cccc([N+](=O)[O-])c1)N1CCOCC1 returned HPGD block -2.2%, Luc counter -2.5%, LMNA splice mod -13.2%, PNC assembly inh 29.9 and ALDH1A1 inh 5.5%.
Screening Cc1ccccc1NC(=O)c1cn(-c2ccccc2)nc1-c1ccccc1 returned HPGD block -6.1%, Luc counter 1.0%, LMNA splice mod inconclusive, PNC assembly inh inconclusive and ALDH1A1 inh 4.0%.
COc1cccc(CC2(CO)CCCN(Cc3ccc(-c4ccco4)cc3)C2)c1 (stereo not drawn) was read as ALDH1A1 inh 11.2µM*.
Screening COC(=O)CCC(=O)OC1(C)C(=O)C2=CN(Cc3ccc(OC)cc3)C(c3ccc(OC)cc3)=CC2=C(Br)C1=O (stereo not drawn) returned HPGD block -12.3%, Luc counter -0.8%[7.66 µM], LMNA splice mod -4.4%[9.22 µM] and ALDH1A1 inh 3.16µM*.
`CN(C)c1ncc2nc(-c3cc(F)cc(F)c3)c(=O)n(Cc3ccc(F)cc3)c2n1` gave LMNA splice mod 13.0% and ALDH1A1 inh -4.5%.
Screening O=C(COC(=O)C1=Cc2ccccc2OC1)NC1CCCC1 returned HPGD block -23.4%, Luc counter 5.3%, LMNA splice mod -2.9%, PNC assembly inh -83.5* and ALDH1A1 inh 8.6%.
For O=[N+]([O-])c1cc([N+](=O)[O-])c(N2CCCCCC2)cc1NCCO the results were HPGD block -10.4%, Luc counter 1.3%, LMNA splice mod 20.2%, PNC assembly inh 95.8 and ALDH1A1 inh 2.24µM*.
C=CCc1c(OC(C)=O)c2ccccc2n(C)c1=O was read as HPGD block -13.9%, Luc counter 2.7%, LMNA splice mod 7.0%, PNC assembly inh -106.2* and ALDH1A1 inh 1.3%.
Screening COC(=O)CCCC1=CC2=C(c3ccccc3)C(=O)C(C)(OC(=O)C3CCCC3)C(=O)C2=CO1 (stereo not drawn) returned HPGD block -5.4%, Luc counter -3.9% and ALDH1A1 inh 2.7%.
For COc1ccc(OCC(O)CNC(=O)Nc2ccccc2)cc1 (stereo not drawn) the results were ALDH1A1 inh -3.8%.
Screening Cc1cc2ncc(-c3ccccc3)nc2cc1C returned ALDH1A1 inh -5.9%.

Bioassay records as filed in PubChem BioAssay.
